Laboratory results published in PubChem BioAssay.
The source made the active and inactive calls.

How the values were obtained:
[1] = target: Albumin (Bos taurus) (UniProt P02769); experiment: compounds binding labelled BSA control protein – biochemical, small-molecule microarray, Alexa647 label, 635/667 nm fluorescence, artefact control for SMM control protein annotation, profiling panel (AID 1118); conditions: BSA-A647 binding, fluorescence 635 nm, higher = more signal;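 note: score merges 667 nm emission intensity and signal-to-noise per printed compound spot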
[2] = probe aXIP binding to arrayed compounds – biochemical, NeuroSMM set, 635/667 nm fluorescence, primary screen (AID 1119); conditions: small-molecule microarray, higher = more signal, called active from +8 up or from −8 down;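 note: probe is the protein aXip251-270 applied at 1 µg/mL to compound-printed slides; binding of probe to printed compounds measured as 667 nm fluorescence plus signal to noise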
[3] = probe aNOTCH3 binding on compound microarray – biochemical, small-molecule microarray, 635/667 nm fluorescence, primary screen (AID 1120); conditions: higher = more signal;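 note: probe is a biotin-tagged antibody raised against NOTCH3 rather than NOTCH3 protein; score merges spot fluorescence near 667 nm with spot signal to noise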
[4] = probe aNOTCH2 binding on compound microarray – biochemical, small-molecule microarray, 635/667 nm fluorescence, primary screen (AID 1121); conditions: higher = more signal;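 note: score merges feature fluorescence read at 667 nm with its signal to noise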
[5] = target: Carbonic anhydrase 2 (Homo sapiens) (UniProt P00918); experiment: compounds binding carbonic anhydrase 2 – biochemical, small-molecule microarray, Alexa647-labelled CAII, profiling panel (AID 1122); conditions: CAII-A647 binding fluorescence, higher = more signal
[6] = COS7 lysate on small-molecule microarray, probe aHis, 635 nm (AID 1123); conditions: COS7 cell lysate, fluorescence, higher = more signal;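 note: z-score combines 667nm fluorescence intensity with signal-to-noise per printed compound spot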
[7] = probe aLAP1 signal on lysate-treated microarray – cell lysate, small-molecule microarray, COS7 lysate, primary screen (AID 1124); conditions: probe aLAP1, fluorescence, higher = more signal;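 note: lysate comes from COS7 cells expressing LAP1 and is applied at 0.3 µg/mL; score merges spot fluorescence near 667 nm with signal-to-noise over triplicate slides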
[8] = tested on: Sam68 (KHDRBS1); experiment: compounds binding KHDRBS1 protein – biochemical, small-molecule microarray, 635 nm fluorescence, primary screen (AID 1125); conditions: higher = more signal;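 note: score merges 667 nm channel intensity with signal to noise over triplicate slides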
[9] = tested on: Chordin-like protein 2 (CHRDL2); experiment: compounds binding chordin-like 2 – biochemical, small-molecule microarray, 635 nm fluorescence, primary screen (AID 1126); conditions: fluorescence 635 nm, higher = more signal;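 note: printed compound slides probed with Chrdl2 protein at 4 µg/mL for 1 h at 4 C; score merges 667 nm emission intensity with signal to noise over three replicate slides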
[10] = target: Concanavalin-A (Canavalia ensiformis) (UniProt P02866); experiment: compounds binding concanavalin A lectin – biochemical, small-molecule microarray, Alexa647 label, 635 nm, artefact control for SMM control protein annotation, primary screen (AID 1127); conditions: ConA-A647 binding fluorescence, higher = more signal;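 note: z combines 667 nm emission intensity with signal-to-noise across three replicate slides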
[11] = compounds binding Alexa647 anti-His antibody – biochemical, small-molecule microarray, 635 nm fluorescence, artefact control for SMM control protein annotation, primary screen (AID 1128); conditions: higher = more signal;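 note: score merges feature fluorescence with signal-to-noise for each printed compound spot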
[12] = tested on: Human papillomavirus type 1a E7 protein (residues 1-88); experiment: HPV1a E7 small-molecule binders, primary screen, biochemical, small-molecule microarray, residues 1-88, 635 nm (AID 1129); conditions: small-molecule microarray binding, fluorescence 635 nm; higher = more signal
[13] = target: Focal adhesion kinase 1 (Homo sapiens) (UniProt Q05397); experiment: PTK2 protein binding on printed compound slides – biochemical, small-molecule microarray, 635/667 nm fluorescence, BSA, DTT, primary screen (AID 1130); conditions: 635 nm fluorescence, higher = more signal;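 note: composite of spot emission at 667 nm and signal to noise over triplicate slides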
[14] = tested on: Fibrinogen (Alexa647-labelled); experiment: Alexa647-fibrinogen binding to printed small molecules – biochemical, small-molecule microarray, 635/667 nm fluorescence, artefact control for SMM control-protein annotation, profiling panel (AID 1131); conditions: fibrinogen-A647 binding fluorescence, higher = more signal;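 note: z-score merges 667 nm fluorescence with per-spot signal-to-noise over triplicate slides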
[15] = target: Follistatin (Homo sapiens) (UniProt P19883); experiment: FST protein binding to printed compounds – biochemical, small-molecule microarray, 635/667 nm fluorescence, primary screen (AID 1132); conditions: 635 nm fluorescence, higher = more signal
[16] = target: Fibroblast growth factor 2 (Homo sapiens) (UniProt P09038); experiment: basic fibroblast growth factor binding to printed compounds – biochemical, small-molecule microarray, 635/667 nm fluorescence, primary screen (AID 1133); conditions: FGF2, fluorescence 635/667, higher = more signal
[17] = JC-1 mitochondrial potential readout, lung cancer cells – cell-based, A549, JC-1 fluorescence, basal, 24 h, 100 nL, profiling panel (AID 1138); conditions: higher = more signal;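 note: A549 lung adenocarcinoma cells under basal conditions with no added stimulus; test concentration not given here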
[18] = tested on: Lefty1; experiment: Lefty1 protein binding to printed compounds – biochemical, small-molecule microarray, 635/667 nm fluorescence, primary screen (AID 1139); conditions: fluorescence 635/667, higher = more signal
[19] = tested on: wheat germ agglutinin (Triticum aestivum), Alexa647-labelled; experiment: Alexa647-WGA lectin binding to printed small molecules – biochemical, small-molecule microarray, 635/667 nm fluorescence, artefact control for SMM control-protein annotation, profiling panel (AID 1140); conditions: WGA-A647 binding, 635 nm fluorescence, higher = more signal;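 note: score merges 667 nm feature emission with signal to noise over triplicate slides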
[20] = target: Luciferin 4-monooxygenase (Photinus pyralis) (UniProt P08659); experiment: inhibition of purified Photinus pyralis luciferase – biochemical, luminescence, purified enzyme, 2006 set, primary screen (AID 1141); conditions: purified firefly luciferase, SteadyGlo luminescence, 30 min; higher = more signal, called active from +8 up or from −8 down;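 note: cell-free assay with purified firefly luciferase at 100 ng per well in PBS; test concentration not given here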
Luciferin 4-monooxygenase (Photinus pyralis), sequence (P08659 whole entry, looked up): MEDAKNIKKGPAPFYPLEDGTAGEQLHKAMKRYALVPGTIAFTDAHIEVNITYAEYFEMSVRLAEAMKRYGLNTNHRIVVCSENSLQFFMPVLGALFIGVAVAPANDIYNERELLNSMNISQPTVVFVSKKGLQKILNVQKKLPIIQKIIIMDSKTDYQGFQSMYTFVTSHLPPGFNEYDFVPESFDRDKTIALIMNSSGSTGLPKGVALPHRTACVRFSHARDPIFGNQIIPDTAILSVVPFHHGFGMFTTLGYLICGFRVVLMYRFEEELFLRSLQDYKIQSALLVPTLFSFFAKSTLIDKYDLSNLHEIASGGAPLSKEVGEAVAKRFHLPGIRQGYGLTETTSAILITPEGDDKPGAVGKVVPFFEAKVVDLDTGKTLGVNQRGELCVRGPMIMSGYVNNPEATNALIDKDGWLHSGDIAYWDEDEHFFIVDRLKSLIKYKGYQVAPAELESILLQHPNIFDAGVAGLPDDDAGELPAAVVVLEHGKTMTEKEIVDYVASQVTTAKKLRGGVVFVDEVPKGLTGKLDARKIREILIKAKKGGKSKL

Albumin (Bos taurus), sequence (P02769 whole entry, looked up): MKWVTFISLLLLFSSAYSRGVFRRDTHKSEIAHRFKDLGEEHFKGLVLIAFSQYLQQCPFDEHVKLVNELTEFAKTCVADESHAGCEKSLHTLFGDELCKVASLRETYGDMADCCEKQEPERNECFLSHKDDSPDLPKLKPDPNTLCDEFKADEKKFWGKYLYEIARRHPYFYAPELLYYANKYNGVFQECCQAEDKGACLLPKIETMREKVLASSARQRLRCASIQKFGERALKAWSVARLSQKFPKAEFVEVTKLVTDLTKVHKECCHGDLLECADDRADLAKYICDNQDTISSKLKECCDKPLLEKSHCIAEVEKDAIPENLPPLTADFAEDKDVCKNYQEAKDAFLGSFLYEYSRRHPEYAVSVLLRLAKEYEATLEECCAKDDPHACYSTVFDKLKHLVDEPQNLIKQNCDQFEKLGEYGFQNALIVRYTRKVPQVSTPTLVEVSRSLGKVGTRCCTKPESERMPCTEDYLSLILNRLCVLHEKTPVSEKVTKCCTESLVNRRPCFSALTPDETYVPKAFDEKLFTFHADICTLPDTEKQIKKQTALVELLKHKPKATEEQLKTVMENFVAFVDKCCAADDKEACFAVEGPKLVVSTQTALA
Focal adhesion kinase 1 (Homo sapiens), sequence (Q05397 whole entry, looked up): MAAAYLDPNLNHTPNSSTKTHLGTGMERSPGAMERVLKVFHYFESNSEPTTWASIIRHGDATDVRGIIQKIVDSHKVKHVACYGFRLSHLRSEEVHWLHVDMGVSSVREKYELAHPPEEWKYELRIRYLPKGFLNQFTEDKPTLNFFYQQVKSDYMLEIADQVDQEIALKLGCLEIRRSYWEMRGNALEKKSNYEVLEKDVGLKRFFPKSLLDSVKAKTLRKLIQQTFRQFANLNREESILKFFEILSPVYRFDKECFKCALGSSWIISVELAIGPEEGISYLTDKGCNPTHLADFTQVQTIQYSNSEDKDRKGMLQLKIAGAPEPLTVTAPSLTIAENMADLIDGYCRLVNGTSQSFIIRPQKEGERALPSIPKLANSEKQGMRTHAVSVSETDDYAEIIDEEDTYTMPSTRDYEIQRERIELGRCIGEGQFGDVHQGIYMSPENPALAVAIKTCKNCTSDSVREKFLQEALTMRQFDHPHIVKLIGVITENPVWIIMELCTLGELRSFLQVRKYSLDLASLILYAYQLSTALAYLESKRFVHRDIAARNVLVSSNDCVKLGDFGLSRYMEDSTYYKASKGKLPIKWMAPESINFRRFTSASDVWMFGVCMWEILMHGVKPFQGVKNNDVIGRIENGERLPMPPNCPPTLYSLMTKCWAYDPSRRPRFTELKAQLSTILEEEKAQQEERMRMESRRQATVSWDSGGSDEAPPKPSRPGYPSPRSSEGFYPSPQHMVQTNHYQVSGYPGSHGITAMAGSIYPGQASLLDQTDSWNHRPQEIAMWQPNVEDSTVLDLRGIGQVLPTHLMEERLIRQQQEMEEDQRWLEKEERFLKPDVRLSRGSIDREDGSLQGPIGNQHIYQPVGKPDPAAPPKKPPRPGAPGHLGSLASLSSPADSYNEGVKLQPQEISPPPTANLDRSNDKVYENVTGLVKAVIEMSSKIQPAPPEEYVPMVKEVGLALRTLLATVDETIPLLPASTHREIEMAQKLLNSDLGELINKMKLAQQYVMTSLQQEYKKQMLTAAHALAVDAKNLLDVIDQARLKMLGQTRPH
Concanavalin-A (Canavalia ensiformis), sequence (P02866 whole entry, looked up): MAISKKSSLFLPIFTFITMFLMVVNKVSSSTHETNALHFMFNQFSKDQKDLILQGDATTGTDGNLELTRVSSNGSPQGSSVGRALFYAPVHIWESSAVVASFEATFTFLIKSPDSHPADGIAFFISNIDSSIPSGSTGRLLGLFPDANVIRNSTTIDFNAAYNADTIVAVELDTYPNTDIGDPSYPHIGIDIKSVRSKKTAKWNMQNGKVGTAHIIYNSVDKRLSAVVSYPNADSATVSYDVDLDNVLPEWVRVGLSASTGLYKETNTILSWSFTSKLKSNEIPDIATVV
Fibroblast growth factor 2 (Homo sapiens), sequence (P09038 whole entry, looked up): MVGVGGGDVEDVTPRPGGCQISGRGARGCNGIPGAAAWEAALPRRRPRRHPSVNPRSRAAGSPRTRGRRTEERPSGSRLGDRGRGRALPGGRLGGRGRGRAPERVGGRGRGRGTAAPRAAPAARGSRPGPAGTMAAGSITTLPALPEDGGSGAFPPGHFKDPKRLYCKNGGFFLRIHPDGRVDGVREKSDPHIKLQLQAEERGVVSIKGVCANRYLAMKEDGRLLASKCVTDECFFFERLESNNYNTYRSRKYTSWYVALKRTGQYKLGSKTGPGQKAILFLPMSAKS
Follistatin (Homo sapiens), sequence (P19883 whole entry, looked up): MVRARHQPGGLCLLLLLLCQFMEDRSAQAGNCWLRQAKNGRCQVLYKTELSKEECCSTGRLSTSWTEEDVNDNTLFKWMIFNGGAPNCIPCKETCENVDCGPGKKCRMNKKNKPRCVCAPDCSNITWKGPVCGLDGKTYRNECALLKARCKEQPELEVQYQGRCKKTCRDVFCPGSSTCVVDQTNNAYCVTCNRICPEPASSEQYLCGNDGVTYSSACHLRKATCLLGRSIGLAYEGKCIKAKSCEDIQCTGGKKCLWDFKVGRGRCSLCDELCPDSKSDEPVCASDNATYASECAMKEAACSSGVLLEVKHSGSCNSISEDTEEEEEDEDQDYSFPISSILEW

Compound	composite z-score [1]	composite Z-score [2]	composite z-score [3]	composite z-score [4]	composite z-score [5]	composite z-score [6]	composite z-score [7]	composite z-score [8]	composite z-score [9]	composite z-score [10]	composite z-score [11]	composite z-score [12]	composite z-score [13]	composite z-score [14]	composite z-score [15]	composite z-score [16]	z-score [17]	composite z-score [18]	composite z-score [19]	z-score [20]
C=C[C@H](C)[C@@H](OC(=O)Nc1ccc(OC)cc1)c1ccc(O)c2ccccc12	-0.964	-0.734 (inactive)	-0.118	-0.167	0.742	0.832	0.152	0.357	0.257	-0.365	0.965	0.0812	-0.603	-0.95	0.999	0.0495	-1.64	1.04	-0.235	-5.17 (inactive)
O=C1C[C@@](C(=O)NCCN2CCOCC2)(c2ccc([N+](=O)[O-])cc2)[C@@H](c2ccc(CO)cc2I)N1CC12CC3CC(CC(C3)C1)C2	-0.091	0.0692 (inactive)	0.0842	-0.037	0.584	1.77	0.811	1.33	0.392	0.987	1.37	1.24	0.656	0.954	1.19	1.22	-0.826	1.08	0.981	-1.51 (inactive)
COc1cc(COC(C)=O)ccc1OC(C)=O	-0.0355	-0.254 (inactive)	0.397	-0.0304	-0.171	0.279	-0.184	0.624	0.558	0.733	-0.0364	0.262	0.661	0.0038	0.512	0.102	1.47	0.45	-0.155	-1.52 (inactive)
Cc1ccc(S[C@]2(C(=O)NCCCN(C)C)CC(=O)N(Cc3cc(C(F)(F)F)cc(C(F)(F)F)c3)[C@@H]2c2ccc(CO)cc2)cc1	0.384	0.624 (inactive)	-0.149	-0.106	0.874	0.616	0.357	-0.427	-0.869	-0.949	-0.237	-0.817	0.145	-0.603	-0.802	-1.33	0.134	-0.493	0.0796	-0.303 (inactive)
O=C1C[C@]2(c3ccc([N+](=O)[O-])cc3)C(=O)N(CC(F)(F)F)c3cc(CO)ccc3[C@H]2N1C1CCCCC1	-0.749	-0.0774 (inactive)	-0.125	-0.112	-0.634	0.0971	0.206	-0.686	-1.26	-0.546	-1.55	-0.15	0.114	-0.603	-1.13	-0.808	0.673	-1.44	-0.288	-1 (inactive)
COCCOC(=O)N1C(=O)[C@@]2(c3cc(C#Cc4ccc(OC)cc4)ccc31)[C@H](c1ccccc1OCCO)N1[C@H](c3ccccc3)[C@H](c3ccccc3)OC(=O)[C@H]1[C@@H]2C(=O)NC[C@H](O)c1ccccc1	-0.0206	-0.112 (inactive)	0.156	-0.115	0.528	1.6	0.618	1.29	0.711	0.999	0.992	1.24	0.824	0.782	1.33	1.6	-0.922	1.16	0.889	0.385 (inactive)
CCCC#C[Si](O[C@H](CC)c1cn(Cc2cccc(Cl)c2)nn1)(C(C)C)C(C)C	0.697	-0.014 (inactive)	0.0715	-0.179	0.182	1.03	0.249	1.18	0.103	0.7	0.849	0.87	-0.442	0.684	0.357	0.54	-0.264	0.467	0.686	-0.786 (inactive)
CC(C)NC(=O)[C@@H]1c2ccccc2C(=O)N(C2Cc3ccccc3C2)[C@H]1c1ccc(CO)cc1	0.416	0.392 (inactive)	-0.145	-0.117	0.492	1.62	0.781	0.983	-0.321	0.771	1.51	1.04	0.0815	0.445	0.351	0.162	2.54	-0.0727	0.664	0.668 (inactive)
CN1C(=O)C2C=CC(C(O)c3ccc([N+](=O)[O-])cc3)N(N3CCCCC3)C2C1=O (stereo not given)	0.818	-0.0829 (inactive)	0.246	0.0791	0.673	1.55	0.761	1.26	0.172	1.09	0.922	1.18	0.115	0.938	1.12	0.651	-0.39	-0.0977	0.913	-0.661 (inactive)
